Data on 19 compounds can be found in PubChem BioAssay (NCATS).

Assay [1] can be described thus: qHTS profiling for inhibitors of Plasmodium falciparum proliferation (AID 504749). Further: nearly all actives have a fitted effect of over 60% in size.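 On activity, negative = inhibition: 0% = DMSO vehicle and full inhibition = artemisinin control.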 The following applies: P. falciparum in erythrocytes, SYBR Green DNA, 72 h. The essentials: (§1)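 Three-day growth assay of blood-stage parasites in erythrocytes (0.3% parasitemia, 2.5% hematocrit) at 37 C, 5% CO2, quantified by SYBR Green DNA staining after overnight detergent lysis.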
(qHTS replaces the single test concentration by a dilution series.)

For assay [2], the system named is 3D7. Described as above. The conditions noted are these: P. falciparum in erythrocytes, SYBR Green DNA, 72 h; series mostly up to 28.7 µM. The method in brief: as §1
Assay [3] has as its system 7G8. The assay is described as above. The conditions noted are these: P. falciparum in erythrocytes, SYBR Green DNA, 72 h; series mostly up to 28.7 µM. The essentials:
as §1

For assay [4], the system named is AA1029. Described as above. The following applies: P. falciparum in erythrocytes, SYBR Green DNA, 72 h; series mostly up to 28.7 µM. The essentials:
as §1

Assay [5] deals with AS120. The assay is described as above. The conditions noted are these: P. falciparum in erythrocytes, SYBR Green DNA, 72 h; series mostly up to 28.7 µM. The essentials: as §1
The mark [6] stands for this setting: at 28.7 µM (top of the series), parasite line A.
Setting [7] is: at 28.7 µM (top of the series), parasite line B.
Where [8] appears, read: at 12.8 µM (top of the series), parasite line A.
Where [9] appears, read: at 12.8 µM (top of the series), parasite line B.

Inconclusive results are not listed. Unmarked numbers belong to inactive results. Activity calls are given as the source filed them. The call rests on the fitted dose curve; in most records, active means well fitted inhibition curve with a large enough effect; inconclusive means small, poorly fitted or top-dose-only effect; inactive means flat fitted curve, though single readings scatter.
Potency means the concentration at half of the fitted maximal effect.

`O=C(O)CCNC(=O)c1ccccc1`: the activity, negative = inhibition in assay [1] (setting [6]) is 0.623%; in assay [1] (setting [7]), 11.8%. The Potency entry in assay [2], in assay [3], in assay [4] and in assay [5] was “inactive” throughout.
`Nc1nc(N)c(-c2ccccc2)s1`: the results for the activity, negative = inhibition in assay [1] (setting [6]) and in assay [1] (setting [7]) were 18.4% and 11.9%, respectively. The Potency result in assay [2], in assay [3], in assay [4] and in assay [5] was “inactive” each time.
Consider `CC(=O)N[C@@H](CCC(=O)O)C(=O)O`, for which the activity, negative = inhibition in assay [1] (setting [6]) was 4.59%; in assay [1] (setting [7]) it was 2.94%. For the same compound, the Potency result in assay [2], in assay [3], in assay [4] and in assay [5] was “inactive” throughout.
With `CN(Cc1ccc(C(C)(C)C)cc1)Cc1cccc2ccccc12`, the activity, negative = inhibition in assay [1] (setting [6]) was -10%; in assay [1] (setting [7]) it was -26.9%. Further, the Potency result in assay [2], in assay [4] and in assay [5] was “inactive” in each case. Moreover, the Potency in assay [3] is 11.2 µM (active).
Consider `CC(=O)Oc1ccc(C)cc1`, for which the activity, negative = inhibition is 9.31% in assay [1] (setting [6]) and 10.5% in assay [1] (setting [7]). Moreover, the Potency result in assay [2], in assay [3], in assay [4] and in assay [5] was “inactive” throughout.
With `CC(=O)Nc1ccc(OC(=O)c2ccccc2OC(C)=O)cc1`, the activity, negative = inhibition in assay [1] (setting [6]) is -24.5%; in assay [1] (setting [7]) it was 5.15%. The Potency result in assay [2], in assay [3], in assay [4] and in assay [5] was “inactive” each time.
With `CCc1ccc(C(=O)C(C)CN2CCCCC2)cc1` (centres undefined), the figures for the activity, negative = inhibition in assay [1] (setting [6]) and in assay [1] (setting [7]) were 2.55% and 6.09%, respectively. The Potency result in assay [2], in assay [3], in assay [4] and in assay [5] was “inactive” each time.
For `CC(C)Cn1cnc2c1c(=O)n(C)c(=O)n2C`, the activity, negative = inhibition in assay [1] (setting [6]) was -14.6%; in assay [1] (setting [7]), 1.13%. Moreover, the Potency entry in assay [2], in assay [3], in assay [4] and in assay [5] was “inactive” throughout.
As to `CCCCCCCCNC(C)C(O)c1ccc(SC(C)C)cc1` (centres undefined), the Potency in assay [1] (parasite line A) is 1.26 µM (active); in assay [1] (parasite line B), 0.562 µM (active); in assay [2], 794 nM (active); in assay [3], 0.1 µM (active); in assay [4], 1 µM (active); in assay [5] it was 891 nM (active).
On to `Cc1ncc(CO)c(C=O)c1O`, for which the activity, negative = inhibition in assay [1] (setting [6]) is 0.609%; in assay [1] (setting [7]), 9.9%. Further, the Potency result in assay [2], in assay [3], in assay [4] and in assay [5] was “inactive” each time.
Regarding `CCCCCCCCCCCCSCCOCCO`, the figures for the activity, negative = inhibition in assay [1] (setting [6]) and in assay [1] (setting [7]) were 9.57% and 14.6%, respectively. Also, the Potency entry in assay [2], in assay [3], in assay [4] and in assay [5] was “inactive” each time.
For `CC(C)NCC(O)c1ccc2ccccc2c1` (centres undefined), the Potency in assay [1] (parasite line A) was 11.2 µM (active); in assay [1] (parasite line B) it was 4.47 µM (active); in assay [2] it was 11200 nM (active); in assay [3], 1.41 µM (active); in assay [4] it was 5.01 µM (active); in assay [5], 7940 nM (active).
For `Cc1cc(NS(=O)(=O)c2ccc(N)cc2)nc(C)n1`, the activity, negative = inhibition in assay [1] (setting [6]) is 9.36%; in assay [1] (setting [7]) it was 5.66%. Besides, the Potency result in assay [2], in assay [3], in assay [4] and in assay [5] was “inactive” throughout.
Regarding `O=C(O)Cc1csc(-c2ccc(Cl)cc2)n1`, the activity, negative = inhibition is 1.5% in assay [1] (setting [6]) and 8.07% in assay [1] (setting [7]). The Potency result in assay [2], in assay [3], in assay [4] and in assay [5] was “inactive” throughout.
`Oc1ccccc1C=NCc1ccccc1`: the activity, negative = inhibition in assay [1] (setting [6]) was 2.18%; in assay [1] (setting [7]), -16.9%. In addition, the Potency result in assay [2], in assay [3], in assay [4] and in assay [5] was “inactive” each time.
As for `CC[C@H](c1ccc(O)cc1)[C@@H](CC)c1ccc(O)cc1`, the activity, negative = inhibition in assay [1] (setting [8]) is -8.43%; in assay [1] (setting [9]), 3.18%. Further, the Potency result in assay [2], in assay [3], in assay [4] and in assay [5] was “inactive” throughout.
`COc1cc(C(=O)NCc2ccc(OCCN(C)C)cc2)cc(OC)c1OC`: the activity, negative = inhibition is -2.54% in assay [1] (setting [8]) and -4.52% in assay [1] (setting [9]). In addition, the Potency entry in assay [2], in assay [3], in assay [4] and in assay [5] was “inactive” throughout.
Turning to `CCN1/C(=C/C=C/c2sc3ccccc3[n+]2CC)Sc2ccccc21`, the Potency in assay [1] (parasite line A) is 0.0891 µM (active); in assay [1] (parasite line B) it was 0.178 µM (active); in assay [2] it was 141 nM (active); in assay [3], 0.0794 µM (active); in assay [4] it was 0.178 µM (active); in assay [5], 199 nM (active).
`C/C=C/C=N/NC(=O)c1ccncc1`: the activity, negative = inhibition in assay [1] (setting [6]) was -1.02%; in assay [1] (setting [7]), -0.189%. The Potency result in assay [2], in assay [3], in assay [4] and in assay [5] was “inactive” each time.
